Data taken from PubChem BioAssay (EPA / NIEHS).
Values joined by “and” are separate entries in the source; they are usually repeats but may differ in a detail not shown here. Identical values can stand only once. More than one record can exist for a structure, and the calls need not agree. Active and inactive are the calls of the source. How the source made its calls: active means hit-call score of the fitted dose curve at least 0.9, where 1 is the maximum; inactive means score below 0.9.

What was measured:
[1] = APR_HepG2_NuclearSize_72hr: Apredica 72-hour HepG2 Assay for Nuclear Size (AID 2282925); conditions: high-content imaging, actives raise or lower the signal
Summary of the method: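 Read-out: nuclear diameter from Hoechst 33342 images (ArrayScan, 20x, six fields/well), via cell-cycle image analysis. HepG2 were dosed 0.39–200 uM for 72 hr in 0.5% DMSO. Bidirectional fit relative to DMSO.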

[2] = ATG_CRE_CIS: Attagene CIS-FACTORIAL HepG2 Assay for human cAMP Responsive Element (CRE) binding protein 3 (AID 2282926); conditions: HepG2 CRE cis-reporter, Attagene multiplexed mRNA; actives raise or lower the signal
Summary of the method: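 Liver-derived HepG2, transfected with a CRE-containing reporter panel, exposed 24 h; transcript levels sized and quantified by capillary electrophoresis of labelled amplicons; signal changes either way referenced to vehicle.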

[3] = biological target: CCAAT/enhancer-binding protein beta (Homo sapiens) (UniProt P17676); assay: ATG_C_EBP_CIS: Attagene CIS-FACTORIAL HepG2 Assay for human CCAAT/Enhancer Binding Protein (C/EBP) beta (AID 2282927); conditions: HepG2 Attagene cis-factorial transcription factor reporter; actives raise or lower the signal
CCAAT/enhancer-binding protein beta (Homo sapiens), sequence (P17676 whole entry, looked up): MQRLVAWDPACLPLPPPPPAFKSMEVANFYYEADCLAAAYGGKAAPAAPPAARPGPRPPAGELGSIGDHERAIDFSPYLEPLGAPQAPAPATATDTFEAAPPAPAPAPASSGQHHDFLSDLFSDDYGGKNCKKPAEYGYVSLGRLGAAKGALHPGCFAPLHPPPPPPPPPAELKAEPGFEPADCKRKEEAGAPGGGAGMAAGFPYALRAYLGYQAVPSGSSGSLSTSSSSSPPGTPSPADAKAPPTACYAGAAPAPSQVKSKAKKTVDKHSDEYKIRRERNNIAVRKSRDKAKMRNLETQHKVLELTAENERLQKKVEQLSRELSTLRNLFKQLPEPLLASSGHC
Summary of the method: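 HepG2, transient MRTU transfection, 24 h treatment. RT-PCR plus CE fluorescence; DMSO negative control, bidirectional fit.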

[4] = ATG_CMV_CIS: Attagene CIS-FACTORIAL HepG2 Assay for human CMV (Internal Marker) (AID 2282928); conditions: HepG2 CMV promoter reporter, transcription factor profiling; actives raise or lower the signal;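 further: endpoint acts as a background internal control marker rather than a target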
Summary of the method: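 Reporter transcripts from transfected HepG2 cells are isolated after 24 h of chemical dosing, reverse-transcribed and amplified. Fragments labeled with 6-FAM are cut with HpaI and quantified by capillary electrophoresis; DMSO defines baseline.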

[5] = ATG_DR4_LXR_CIS: Attagene CIS-FACTORIAL HepG2 Assay for human Liver X Receptor (LXR), DR4 submotif (AID 2282929); conditions: HepG2 Attagene DR4 cis-reporter, mRNA transcription; actives raise or lower the signal
Summary of the method: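 The endpoint is DR4-element-driven reporter transcripts after 24 h chemical exposure of transfected HepG2 cells. These were measured via RT-PCR and capillary electrophoresis, and gain or loss of signal was fitted relative to DMSO controls.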

[6] = biological target: Aryl hydrocarbon receptor (Homo sapiens) (UniProt P35869); assay: ATG_Ahr_CIS: Attagene CIS-FACTORIAL HepG2 Assay for human Aryl Hydrocarbon Receptor (Ahr) (AID 2282930); conditions: HepG2 AhR cis-factorial reporter transcription; actives raise or lower the signal
Aryl hydrocarbon receptor (Homo sapiens), sequence (P35869 whole entry, looked up): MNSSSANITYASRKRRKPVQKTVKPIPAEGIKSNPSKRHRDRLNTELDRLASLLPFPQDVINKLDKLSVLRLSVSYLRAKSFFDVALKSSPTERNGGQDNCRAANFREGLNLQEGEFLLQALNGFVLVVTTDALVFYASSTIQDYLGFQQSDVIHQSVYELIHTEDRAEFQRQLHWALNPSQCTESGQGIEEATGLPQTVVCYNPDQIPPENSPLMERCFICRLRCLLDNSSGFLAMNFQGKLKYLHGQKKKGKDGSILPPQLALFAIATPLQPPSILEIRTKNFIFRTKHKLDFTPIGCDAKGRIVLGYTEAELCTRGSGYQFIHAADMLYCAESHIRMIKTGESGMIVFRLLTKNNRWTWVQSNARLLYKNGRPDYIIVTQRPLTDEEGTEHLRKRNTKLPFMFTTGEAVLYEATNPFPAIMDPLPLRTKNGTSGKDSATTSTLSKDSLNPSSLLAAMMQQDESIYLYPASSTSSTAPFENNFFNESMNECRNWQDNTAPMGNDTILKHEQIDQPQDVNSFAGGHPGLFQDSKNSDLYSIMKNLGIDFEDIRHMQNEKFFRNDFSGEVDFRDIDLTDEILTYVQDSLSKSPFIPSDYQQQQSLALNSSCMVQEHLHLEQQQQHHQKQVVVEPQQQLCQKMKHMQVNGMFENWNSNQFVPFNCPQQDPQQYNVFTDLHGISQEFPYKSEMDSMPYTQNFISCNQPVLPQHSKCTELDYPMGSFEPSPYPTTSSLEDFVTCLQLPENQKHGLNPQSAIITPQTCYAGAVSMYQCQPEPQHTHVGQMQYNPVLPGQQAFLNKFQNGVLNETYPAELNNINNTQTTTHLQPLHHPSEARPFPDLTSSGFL
Summary of the method: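 Endogenous factor activity is tracked through cis-promoter reporter units transfected into HepG2 cells. Transcript levels at 24 h are read by fluorescent RT-PCR and capillary electrophoresis, with activity in either direction scored relative to DMSO.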

[7] = ATG_AP_1_CIS: Attagene CIS-FACTORIAL HepG2 Assay for human Activator Protein 1 (AP-1) (AID 2282931); conditions: HepG2 Attagene cis-factorial AP-1 reporter mRNA; actives raise or lower the signal
Summary of the method: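 Readout is reporter transcript level from endogenous transcription factor activity, quantified by RT-PCR with fluorescent primer extension and capillary electrophoresis. Transiently transfected HepG2 cells, 24 h exposure. Curves fitted both directions versus DMSO.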

[8] = ATG_AP_2_CIS: Attagene CIS-FACTORIAL HepG2 Assay for human Activator Protein 2 (AP-2) (AID 2282932); conditions: HepG2 AP-2 cis-reporter, Attagene transcription factor profiling; actives raise or lower the signal
Summary of the method: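 Read-out: fluorescent reporter mRNA via RT-PCR and capillary electrophoresis, 24 h post-dose in transiently transfected HepG2. Endogenous factors drive cis-promoter reporters; gain or loss of signal fitted bidirectionally against DMSO.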

[9] = ATG_BRE_CIS: Attagene CIS-FACTORIAL HepG2 Assay for human Bone Morphogenetic Protein (BMP) Response Element (BRE) (AID 2282933); conditions: HepG2 BMP response element reporter, Attagene transcription factor profiling; actives raise or lower the signal
Summary of the method: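 Read-out: reporter mRNA induction quantified by RT-PCR and capillary electrophoresis after 24 h chemical exposure of transfected HepG2 cells. Endogenous factor activity on the BMP response element; gain or loss fitted against DMSO baseline.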

[10] = biological target: Retinoic acid receptor alpha (Homo sapiens) (UniProt P10276); assay: ATG_DR5_RAR_CIS: Attagene CIS-FACTORIAL HepG2 Assay for human Retinoic Acid Receptor Alpha (RARE), DR5 submotif (AID 2282934); conditions: HepG2 Attagene cis-factorial RARE DR5 reporter, mRNA; actives raise or lower the signal
Retinoic acid receptor alpha (Homo sapiens), sequence (P10276 whole entry, looked up): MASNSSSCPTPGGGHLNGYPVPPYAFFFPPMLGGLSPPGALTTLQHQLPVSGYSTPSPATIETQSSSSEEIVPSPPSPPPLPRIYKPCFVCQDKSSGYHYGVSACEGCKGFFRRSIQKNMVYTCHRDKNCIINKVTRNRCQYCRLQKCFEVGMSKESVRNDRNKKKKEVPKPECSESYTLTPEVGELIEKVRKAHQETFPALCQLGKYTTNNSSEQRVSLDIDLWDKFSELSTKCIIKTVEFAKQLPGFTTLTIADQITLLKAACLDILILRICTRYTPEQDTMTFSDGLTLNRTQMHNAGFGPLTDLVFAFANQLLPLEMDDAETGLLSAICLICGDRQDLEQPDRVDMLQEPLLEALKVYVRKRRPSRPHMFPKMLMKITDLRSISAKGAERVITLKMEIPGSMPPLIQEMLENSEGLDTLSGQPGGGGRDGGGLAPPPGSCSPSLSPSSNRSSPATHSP
Summary of the method: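 After 24 h of chemical exposure, transiently transfected HepG2 cells were lysed for total RNA; the DR5-regulated reporter transcript was quantified via RT-PCR and capillary electrophoresis, with activity fitted bidirectionally against DMSO.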

## O=C(c1ccc(OCCN2CCCCC2)cc1)c1c(-c2ccc(O)cc2)sc2cc(O)ccc12
[1]
  outcome: inactive
[2]
  AC50: 11.1 µM (active) and 14.7 µM (active)
  outcome: inactive
[3]
  AC50: 15.2 µM (active)
  outcome: inactive
[4]
  AC50: 14.8 µM (active) and 7.91 µM (active)
  outcome: inactive
[5]
  AC50: 20.3 µM (active) and 19.9 µM (active)
  outcome: inactive
[6]
  AC50: 19.3 µM (active)
  outcome: inactive
[7]
  AC50: 17.5 µM (active) and 16.9 µM (active) and 13.1 µM (active)
  outcome: inactive
[8]
  AC50: 11.1 µM (active) and 15.4 µM (active)
  outcome: inactive
[9]
  outcome: inactive

## Cc1cccc(C)c1
[2]
  outcome: inactive
[3]
  outcome: inactive
[4]
  outcome: inactive
[5]
  outcome: inactive
[6]
  outcome: inactive
[7]
  outcome: inactive
[8]
  outcome: inactive
[9]
  outcome: inactive

## Cc1ccc(C(C)(C)O)cc1
[2]
  outcome: inactive
[3]
  outcome: inactive
[4]
  outcome: inactive
[5]
  outcome: inactive
[6]
  outcome: inactive
[7]
  outcome: inactive
[8]
  outcome: inactive

## C[C@H](CCC(=O)O)[C@H]1CC[C@H]2[C@@H]3CC[C@@H]4C[C@H](O)CC[C@]4(C)[C@H]3CC[C@]12C
[2]
  outcome: inactive
[3]
  AC50: 62.7 µM (active)
[4]
  outcome: inactive
[5]
  AC50: 29.4 µM (active)
[6]
  AC50: 62.7 µM (active)
[7]
  outcome: inactive
[8]
  AC50: 168 µM (active)
[9]
  AC50: 165 µM (active)

## CCCCCCCCCCCCN1CCOCC1
[2]
  outcome: inactive
[3]
  outcome: inactive
[4]
  AC50: 44.8 µM (active)
[5]
  AC50: 60.5 µM (active)
[6]
  outcome: inactive
[7]
  AC50: 51.8 µM (active)
[8]
  outcome: inactive
[9]
  AC50: 47.7 µM (active)

## c1ccc(OCCOc2ccccc2)cc1
[2]
  outcome: inactive
[3]
  outcome: inactive
[4]
  outcome: inactive
[5]
  outcome: inactive
[6]
  AC50: 0.142 µM (active)
[7]
  outcome: inactive
[8]
  outcome: inactive

## C=CCOC(=O)/C=C\C(=O)OCC=C
[2]
  AC50: 27.1 µM (active)
[3]
  outcome: inactive
[4]
  AC50: 63.8 µM (active)
[5]
  AC50: 27.9 µM (active)
[6]
  AC50: 61.2 µM (active)
[7]
  outcome: inactive
[8]
  AC50: 21.7 µM (active)
[9]
  outcome: inactive

## c1ccc(Cc2ccccc2)cc1
[2]
  outcome: inactive
[3]
  outcome: inactive
[4]
  outcome: inactive
[5]
  outcome: inactive
[6]
  outcome: inactive
[7]
  outcome: inactive
[8]
  outcome: inactive
[9]
  outcome: inactive

## CC(CO)c1ccccc1 (centres undefined)
[2]
  outcome: inactive
[3]
  outcome: inactive
[4]
  outcome: inactive
[5]
  outcome: inactive
[6]
  outcome: inactive
[7]
  outcome: inactive
[8]
  outcome: inactive
[9]
  outcome: inactive

## O=C1CCC(=O)N1
[2]
  outcome: inactive
[3]
  outcome: inactive
[4]
  outcome: inactive
[5]
  outcome: inactive
[6]
  outcome: inactive
[7]
  outcome: inactive
[8]
  outcome: inactive
[9]
  outcome: inactive

## c1ccc2c(c1)-c1ccc3ccc4cccc5cc-2c1c3c45
[2]
  outcome: inactive
[3]
  outcome: inactive
[4]
  outcome: inactive
[5]
  outcome: inactive
[6]
  AC50: 0.543 µM (active)
[7]
  outcome: inactive
[8]
  outcome: inactive
[9]
  outcome: inactive

## CCCC[N+](C)(CCCC)CCCC
[2]
  outcome: inactive
[3]
  outcome: inactive
[4]
  outcome: inactive
[5]
  outcome: inactive
[6]
  outcome: inactive
[7]
  outcome: inactive
[8]
  outcome: inactive
[9]
  outcome: inactive

## CC/C(=C(\c1ccccc1)c1ccc(OCCN(C)C)cc1)c1ccccc1
[1]
  AC50: 119 µM (active)
  outcome: inactive
[3]
  outcome: inactive
[4]
  outcome: inactive
[5]
  outcome: inactive
[7]
  outcome: inactive
[8]
  outcome: inactive
[9]
  outcome: inactive
[10]
  outcome: inactive

## C1CCCNCC1
[2]
  outcome: inactive
[3]
  outcome: inactive
[4]
  outcome: inactive
[5]
  outcome: inactive
[6]
  AC50: 62.5 µM (active)
[7]
  outcome: inactive
[8]
  outcome: inactive
[9]
  outcome: inactive

## C[N+](C)(C)CCO
[2]
  outcome: inactive
[3]
  outcome: inactive
[4]
  outcome: inactive
[5]
  outcome: inactive
[6]
  outcome: inactive
[7]
  outcome: inactive
[8]
  outcome: inactive

## O=C1OCc2ccccc21
[2]
  outcome: inactive
[3]
  outcome: inactive
[4]
  outcome: inactive
[5]
  outcome: inactive
[6]
  outcome: inactive
[7]
  outcome: inactive
[8]
  outcome: inactive
[9]
  outcome: inactive

## CCOCC(C)O (centres undefined)
[2]
  outcome: inactive
[3]
  outcome: inactive
[4]
  outcome: inactive
[5]
  outcome: inactive
[6]
  outcome: inactive
[7]
  outcome: inactive
[8]
  outcome: inactive
[9]
  outcome: inactive

## COc1ccccc1O
[2]
  outcome: inactive
[3]
  outcome: inactive
[4]
  outcome: inactive
[5]
  outcome: inactive
[6]
  outcome: inactive
[7]
  outcome: inactive
[8]
  outcome: inactive

## CCC(CC)CO
[2]
  outcome: inactive
[3]
  outcome: inactive
[4]
  outcome: inactive
[5]
  outcome: inactive
[6]
  outcome: inactive
[7]
  outcome: inactive
[8]
  outcome: inactive
[9]
  outcome: inactive

## CC(CO)(CO)[N+](=O)[O-]
[2]
  outcome: inactive
[3]
  outcome: inactive
[4]
  outcome: inactive
[5]
  outcome: inactive
[6]
  outcome: inactive
[7]
  outcome: inactive
[8]
  outcome: inactive

## CN(C)C
[2]
  outcome: inactive
[3]
  outcome: inactive
[4]
  outcome: inactive
[5]
  outcome: inactive
[6]
  outcome: inactive
[7]
  outcome: inactive
[8]
  outcome: inactive
[9]
  outcome: inactive

## C[C@]12CC[C@@H]3c4ccc(O)cc4CC[C@H]3[C@@H]1CC[C@@H]2O
[1]
  outcome: inactive
[2]
  outcome: inactive
[3]
  outcome: inactive
[4]
  AC50: 19.5 µM (active) [middle of 4 runs]
  outcome: inactive
[5]
  outcome: inactive
[6]
  AC50: 27.7 µM (active) and 62.5 µM (active)
  outcome: inactive
[7]
  outcome: inactive
[8]
  AC50: 65.8 µM (active)
  outcome: inactive
[9]
  outcome: inactive
[10]
  outcome: inactive

## CC1=CC[C@@H](C(C)(C)O)CC1
[2]
  outcome: inactive
[3]
  outcome: inactive
[4]
  outcome: inactive
[5]
  outcome: inactive
[6]
  outcome: inactive
[7]
  outcome: inactive
[8]
  outcome: inactive
[9]
  outcome: inactive

## O=c1cc[nH]cc1
[2]
  outcome: inactive
[3]
  outcome: inactive
[4]
  outcome: inactive
[5]
  outcome: inactive
[6]
  outcome: inactive
[7]
  outcome: inactive
[8]
  outcome: inactive

## COc1ccc2[nH]cc(CCNC(C)=O)c2c1
[2]
  outcome: inactive
[3]
  outcome: inactive
[4]
  outcome: inactive
[5]
  outcome: inactive
[6]
  outcome: inactive
[7]
  outcome: inactive
[8]
  outcome: inactive
[9]
  outcome: inactive

## CC1COC(=O)O1 (centres undefined)
[2]
  outcome: inactive
[3]
  outcome: inactive
[4]
  outcome: inactive
[5]
  outcome: inactive
[6]
  outcome: inactive
[7]
  outcome: inactive
[8]
  outcome: inactive
[9]
  outcome: inactive

## CCCCCCC(O)CCOC(C)=O (centres undefined)
[2]
  outcome: inactive
[3]
  outcome: inactive
[4]
  outcome: inactive
[5]
  outcome: inactive
[6]
  outcome: inactive
[7]
  outcome: inactive
[8]
  outcome: inactive
[9]
  outcome: inactive

## CC=CC(=O)C1=C(C)C=CCC1(C)C
[2]
  outcome: inactive
[3]
  outcome: inactive
[4]
  outcome: inactive
[5]
  outcome: inactive
[6]
  outcome: inactive
[7]
  outcome: inactive
[8]
  outcome: inactive

## C=CCOCC(O)CO (centres undefined)
[2]
  outcome: inactive
[3]
  AC50: 100 µM (active)
[4]
  outcome: inactive
[5]
  outcome: inactive
[6]
  outcome: inactive
[7]
  outcome: inactive
[8]
  outcome: inactive
[9]
  outcome: inactive
